Records with an inconclusive call do not appear. Where a call stands in place of a potency, no number is given. Calls of active or inactive are those of the source. Unless noted, calls follow the shape of the full dose curve.
Assays:
[1] = qHTS assay to identify small molecule agonists of the vitamin D receptor (VDR) signaling pathway - cell viability counter screen (AID 743224; active = well fitted curve in the direction sought with a large enough effect in the repeat runs; an effect the other way counts as inactive or inconclusive; also: nearly all actives have a fitted effect of over 50% in size; also: potency is read from the fitted curve at half-maximal effect)
Procedure, shortened: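 VDR-bla cell line, quantitative HTS format; 16 h compound incubation (37C, 5% CO2); ATP-based CellTiter-Glo luminescence measured in the reporter assay wells.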

[2] = qHTS assay to identify small molecule antagonists of the vitamin D receptor (VDR) signaling pathway - cell viability counter screen (AID 743225; active = well fitted curve in the direction sought with a large enough effect in the repeat runs; an effect the other way counts as inactive or inconclusive; also: nearly all actives have a fitted effect of over 50% in size; also: potency is read from the fitted curve at half-maximal effect)
Procedure, shortened: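 Viability counter screen run in the same wells as the beta-lactamase reporter assay: HEK 293T VDR-UAS-bla cells, 16 h compound exposure at 37C with 3 nM (final) 1-alpha,25-dihydroxyvitamin D3. CellTiter-Glo luminescence, 30 min, room temperature.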

[3] = qHTS assay to identify small molecule agonists of the NFkB signaling pathway (AID 1159509; active = well fitted curve in the direction sought with a large enough effect in the signal ratio in the repeat runs, not every such curve was filed as active; the % refers to the signal ratio; also: series mostly up to about 61 µM)
Procedure, shortened: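 NFkB-bla ME-180 cells with a beta-lactamase reporter under an NF-kB response element were plated overnight, treated with compounds in DMSO for 5 hr at 37 C, then loaded with FRET substrate for 1.5 hr at room temperature.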

[4] = qHTS assay to identify small molecule agonists of the NFkB signaling pathway - cell viability counter screen (AID 1159515); also: series mostly up to about 61 µM; nearly all actives have a fitted effect of over 55% in size
Procedure, shortened: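 Viability in NFkB-bla ME-180 cells was measured by CellTiter-Glo luminescence, 30 min room temperature, in wells already treated 5 hr with compounds and read for reporter FRET.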

[5] = qHTS assay to identify small molecule agonists of the endoplasmic reticulum stress response signaling pathway (AID 1159516; active = well fitted activation curve with a large enough effect in the signal ratio in the repeat runs, not every such curve was filed as active; the % refers to the signal ratio)
Procedure, shortened: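 ER stress element reporter (bla) in HeLa. 1,500 cells/well, overnight attachment; 5 hr compound; 2 hr RT substrate; dual-emission fluorescence.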

[6] = qHTS assay to identify small molecule agonists of the endoplasmic reticulum stress response signaling pathway - cell viability counter screen (AID 1159517);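 also: HeLa cells carrying an ER stress response element beta-lactamase reporter; series mostly up to about 61 µM; nearly all actives have a fitted effect of over 50% in size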
Procedure, shortened: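 Counter-screen wells were identical to the reporter wells. Cells were plated at 1,500 per well and dosed for 5 hr, then read for luminescence 30 min after CellTiter-Glo addition.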

[7] = qHTS assay to identify small molecule antagonists of the retinoid-related orphan receptor gamma (ROR-gamma) signaling pathway - cell viability counter screen (AID 1159520; active = well fitted curve in the direction sought with a large enough effect in the repeat runs; an effect the other way counts as inactive or inconclusive; also: nearly all actives have a fitted effect of over 50% in size; also: potency is read from the fitted curve at half-maximal effect)
Procedure, shortened: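 Tet-on ROR gamma CHO cells were given compounds for 2 hr, then doxycycline hyclate at 1 uM final, and incubated 16 hr at 37 C. Viability was measured as ATP content by CellTiter-Glo luminescence.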

[8] = qHTS assay to identify small molecule agonists of the AP-1 signaling pathway - cell viability counter screen (AID 1159525); also: nearly all actives have a fitted effect of over 55% in size
Procedure, shortened: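 AP-1-bla ME-180 cells in Opti-MEM with 0.5% dialyzed FBS, compound exposure 5 h at 37 C in 15-point titration. Viability read in the same wells as ATP content by CellTiter-Glo luminescence, normalised to tetra-n-octylammonium bromide and DMSO controls.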

[9] = qHTS assay to identify small molecule agonists of the AP-1 signaling pathway (AID 1159526)
[10] = target: Nuclear receptor ROR-gamma (Homo sapiens) (UniProt P51449); experiment: qHTS assay to identify small molecule antagonists of the retinoid-related orphan receptor gamma (ROR-gamma) signaling pathway (AID 1159521; active = well fitted curve in the direction sought with a large enough effect in the repeat runs; an effect the other way counts as inactive or inconclusive; also: nearly all actives have a fitted effect of over 50% in size; also: potency is read from the fitted curve at half-maximal effect)
Procedure, shortened: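 Luminescence readout (ONE-Glo, 30 min RT) after 16 h doxycycline induction; loss of signal scored as antagonism. CHO cells with TET-inducible RORγ and RORE-LUC reporter; compounds added 2 h before 1 uM final doxycycline.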

| Compound | Potency [1] | Potency [2] | outcome [3] | Potency [4] | outcome [5] | Potency [6] | Potency [7] | Potency [8] | outcome [9] | Potency [10] |
| --- | --- | --- | --- | --- | --- | --- | --- | --- | --- | --- |
| CCOc1nc(F)cc2nc(S(=O)(=O)Nc3c(Cl)cccc3Cl)nn12 | inactive | inactive | inactive | inactive | inactive | inactive | inactive | inactive | inactive | – |
| CCOP(=S)(OCC)SCSCC | inactive | inactive | inactive | inactive | inactive | inactive | inactive | inactive | inactive | – |
| COc1nn(CSP(=S)(OC)OC)c(=O)s1 | – | – | inactive | – | – | – | – | – | – | – |
| COc1cc(Cl)c(OC)cc1Cl | inactive | inactive | inactive | inactive | inactive | inactive | inactive | inactive | – | – |
| CCCCCCCCOC(=O)c1ccc(C(=O)OCCCCCCCC)c(C(=O)OCCCCCCCC)c1 | inactive | – | inactive | inactive | inactive | inactive | inactive | inactive | inactive | – |
| CC(=O)[C@H]1CC[C@H]2[C@@H]3CC[C@H]4C[C@](C)(O)CC[C@]4(C)[C@H]3CC[C@]12C | inactive | inactive | inactive | inactive | inactive | inactive | inactive | – | – | – |
| CCOS(C)(=O)=O | inactive | inactive | inactive | inactive | inactive | inactive | inactive | inactive | inactive | – |
| CC(C)O.CC(C)O.OCCN(CCO)CCO.OCCN(CCO)CCO.[Ti] | inactive | – | inactive | inactive | inactive | inactive | inactive | inactive | – | – |
| COC(=O)C(C)N(C(=O)Cc1ccccc1)c1c(C)cccc1C (stereo not drawn) | inactive | inactive | inactive | inactive | inactive | inactive | inactive | – | inactive | – |
| Clc1ccc(C2(Cn3cncn3)CC(Br)CO2)c(Cl)c1 (stereo not drawn) | inactive | inactive | inactive | inactive | inactive | inactive | inactive | inactive | inactive | – |
| O=C(N[C@H](c1ccccc1)[C@@H]1CN2CCC1CC2)c1c(Cl)ccc(C(F)(F)F)c1Cl | – | inactive | inactive | inactive | inactive | inactive | inactive | inactive | – | – |
| CN1C[C@H](CNC(=O)OCc2ccccc2)C[C@@H]2c3cccc4c3c(cn4C)C[C@H]21 | inactive | inactive | inactive | inactive | inactive | inactive | inactive | inactive | – | – |
| CO/C=C(/C(=O)OC)c1ccccc1COc1cccc(C(F)(F)F)n1 | – | – | inactive | inactive | inactive | inactive | – | inactive | inactive | 0.769 µM (active) |
| N#CCC#N | inactive | inactive | inactive | inactive | inactive | inactive | – | inactive | – | 27.3 µM (active) |
| CCOP(=S)(Oc1ccc([N+](=O)[O-])cc1)c1ccccc1 (stereo not drawn) | inactive | inactive | inactive | inactive | inactive | inactive | inactive | inactive | inactive | – |
| COc1ccc(-c2ccccc2)cc1NNC(=O)OC(C)C | 57.2 µM (active) | 51 µM (active) | inactive | inactive | inactive | inactive | inactive | inactive | inactive | – |
| Cc1ccccc1C(=O)Nc1cccc(OC(C)C)c1 | inactive | – | inactive | inactive | inactive | inactive | inactive | – | inactive | – |
| CCCCNP(N)(N)=S | inactive | inactive | inactive | inactive | inactive | inactive | inactive | inactive | – | – |
| ClCc1cccc(Cl)c1 | inactive | inactive | inactive | inactive | inactive | inactive | inactive | – | inactive | – |
| O=C(CBr)OCc1ccccc1 | inactive | – | inactive | inactive | inactive | inactive | inactive | inactive | – | – |
| Cl/C=C\C[N+]12CN3CN(CN(C3)C1)C2 | inactive | inactive | inactive | inactive | inactive | inactive | – | inactive | inactive | inactive |
| CN1[C@@H]2CC[C@H]1CC(OC(=O)c1cc(Cl)cc(Cl)c1)C2 (stereo partly drawn) | inactive | inactive | inactive | inactive | inactive | inactive | inactive | inactive | inactive | – |
| O=C1C(Cl)C(CCl)CN1c1cccc(C(F)(F)F)c1 (stereo not drawn) | inactive | inactive | inactive | inactive | inactive | inactive | inactive | inactive | inactive | – |
| C[C@]12CC[C@H]3[C@@H](CCC4=CC(=O)CC[C@@H]43)[C@@H]1CC[C@@H]2OC(=O)CCC1CCCCC1 | inactive | inactive | inactive | inactive | inactive | inactive | inactive | inactive | inactive | – |
| CCc1ccc(C(=O)NN(C(=O)c2cc(C)cc(C)c2)C(C)(C)C)cc1 | inactive | – | inactive | inactive | inactive | inactive | inactive | inactive | inactive | – |
| O=C(OC1CCCCC1)c1ccccc1C(=O)OC1CCCCC1 | 46 µM (active) | 32.6 µM (active) | inactive | inactive | inactive | inactive | inactive | inactive | inactive | – |
| Cn1sc(Cl)cc1=O | inactive | inactive | inactive | inactive | inactive | inactive | 61.1 µM (active) | inactive | – | – |
| O=C(NC(=O)c1c(F)cccc1F)Nc1cc(Cl)c(Oc2ncc(C(F)(F)F)cc2Cl)c(Cl)c1 | – | – | inactive | inactive | inactive | inactive | – | inactive | – | 20.8 µM (active) |
| COCC(C)N(C(=O)CCl)c1c(C)csc1C (stereo not drawn) | – | inactive | inactive | inactive | inactive | inactive | inactive | inactive | – | – |
| CC(c1ccc(O)cc1)(c1ccc(O)cc1)c1ccc(O)cc1 | – | inactive | inactive | inactive | inactive | inactive | inactive | – | – | – |

Source: PubChem BioAssay (Tox21)
